# Test results as given in PubChem BioAssay.
# Values joined by “and” are separate entries in the source; they are usually repeats but may differ in a detail not shown here. Identical values can stand only once. Active and inactive are the calls of the source.
# Key:
# [1] = anti-His antibody binders, primary screen, artefact control for SMM control protein annotation, biochemical, small-molecule microarray, 635 nm fluorescence (AID 1128); settings: anti-His Alexa647 antibody binding, higher = more signal;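 note: score merges feature fluorescence with signal-to-noise for each printed compound spot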
# [2] = system: Human papillomavirus type 1a E7 protein (residues 1-88); experiment: HPV1a E7 small-molecule binders, primary screen, biochemical, small-molecule microarray, residues 1-88, 635 nm (AID 1129); settings: small-molecule microarray binding, fluorescence 635 nm; higher = more signal
# [3] = biological target: Focal adhesion kinase 1 (Homo sapiens) (UniProt Q05397); experiment: small-molecule microarray binders of FAK, primary screen, biochemical, 635/667 nm fluorescence, BSA, DTT (AID 1130); settings: PTK2 binding, 635 nm fluorescence, higher = more signal;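 note: composite of spot emission at 667 nm and signal to noise over triplicate slides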
# [4] = system: Fibrinogen (Alexa647-labelled); experiment: fibrinogen binders on compound microarrays, profiling panel, artefact control for SMM control-protein annotation, biochemical, small-molecule microarray, 635/667 nm fluorescence (AID 1131); settings: fibrinogen-A647 binding fluorescence, higher = more signal;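 note: z-score merges 667 nm fluorescence with per-spot signal-to-noise over triplicate slides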
# [5] = biological target: Follistatin (Homo sapiens) (UniProt P19883); experiment: follistatin binders on small-molecule microarrays, primary screen, biochemical, small-molecule microarray, 635/667 nm fluorescence (AID 1132); settings: FST binding, 635 nm fluorescence, higher = more signal
# [6] = biological target: Fibroblast growth factor 2 (Homo sapiens) (UniProt P09038); experiment: FGF2 binders on small-molecule microarrays, primary screen, biochemical, small-molecule microarray, 635/667 nm fluorescence (AID 1133); settings: small-molecule microarray binding, FGF2, fluorescence 635/667; higher = more signal
# [7] = mitochondrial membrane potential change in A549 cells, profiling panel, cell-based, JC-1 fluorescence, basal, 24 h, 100 nL (AID 1138); settings: higher = more signal;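 note: A549 lung adenocarcinoma cells under basal conditions with no added stimulus; test concentration not given here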
# Lefty1 = Lefty1 binders on small-molecule microarrays, primary screen, biochemical, small-molecule microarray, 635/667 nm fluorescence (AID 1139); settings: small-molecule microarray binding, fluorescence 635/667; higher = more signal
# [8] = system: wheat germ agglutinin (Triticum aestivum), Alexa647-labelled; experiment: wheat germ agglutinin binders on compound microarrays, profiling panel, artefact control for SMM control-protein annotation, biochemical, small-molecule microarray, 635/667 nm fluorescence (AID 1140); settings: WGA-A647 binding, 635 nm fluorescence, higher = more signal;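 note: score merges 667 nm feature emission with signal to noise over triplicate slides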
# [9] = biological target: Luciferin 4-monooxygenase (Photinus pyralis) (UniProt P08659); experiment: firefly luciferase enzyme inhibitors, primary screen, biochemical, luminescence, purified enzyme, 2006 set (AID 1141); settings: SteadyGlo luminescence, 30 min, higher = more signal, called active from +8 up or from −8 down;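 note: cell-free assay with purified firefly luciferase at 100 ng per well in PBS; test concentration not given here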
# Luciferin 4-monooxygenase (Photinus pyralis), sequence (P08659 whole entry, looked up): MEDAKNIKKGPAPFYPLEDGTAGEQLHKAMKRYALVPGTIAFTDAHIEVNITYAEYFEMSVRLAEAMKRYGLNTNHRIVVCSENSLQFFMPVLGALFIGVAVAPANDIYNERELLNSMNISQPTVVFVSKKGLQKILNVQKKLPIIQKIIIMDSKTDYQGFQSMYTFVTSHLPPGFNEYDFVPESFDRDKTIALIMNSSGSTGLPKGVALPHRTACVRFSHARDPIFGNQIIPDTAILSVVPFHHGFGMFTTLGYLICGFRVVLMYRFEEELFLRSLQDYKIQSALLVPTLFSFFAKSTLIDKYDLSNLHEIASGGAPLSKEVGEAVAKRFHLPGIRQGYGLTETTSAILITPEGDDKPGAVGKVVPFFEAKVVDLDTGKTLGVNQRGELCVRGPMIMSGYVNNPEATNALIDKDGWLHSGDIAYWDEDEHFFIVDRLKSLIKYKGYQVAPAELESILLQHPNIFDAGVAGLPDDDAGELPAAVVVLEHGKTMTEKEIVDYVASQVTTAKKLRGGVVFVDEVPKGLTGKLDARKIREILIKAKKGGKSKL
# Follistatin (Homo sapiens), sequence (P19883 whole entry, looked up): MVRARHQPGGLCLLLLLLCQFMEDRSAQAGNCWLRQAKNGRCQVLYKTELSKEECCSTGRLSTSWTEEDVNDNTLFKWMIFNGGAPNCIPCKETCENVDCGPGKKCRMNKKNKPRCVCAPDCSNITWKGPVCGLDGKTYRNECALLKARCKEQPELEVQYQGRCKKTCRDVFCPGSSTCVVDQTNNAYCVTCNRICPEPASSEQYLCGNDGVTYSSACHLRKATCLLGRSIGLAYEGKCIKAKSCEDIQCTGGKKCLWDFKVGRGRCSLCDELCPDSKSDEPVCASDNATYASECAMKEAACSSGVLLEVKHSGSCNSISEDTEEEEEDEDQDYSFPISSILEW
# Focal adhesion kinase 1 (Homo sapiens), sequence (Q05397 whole entry, looked up): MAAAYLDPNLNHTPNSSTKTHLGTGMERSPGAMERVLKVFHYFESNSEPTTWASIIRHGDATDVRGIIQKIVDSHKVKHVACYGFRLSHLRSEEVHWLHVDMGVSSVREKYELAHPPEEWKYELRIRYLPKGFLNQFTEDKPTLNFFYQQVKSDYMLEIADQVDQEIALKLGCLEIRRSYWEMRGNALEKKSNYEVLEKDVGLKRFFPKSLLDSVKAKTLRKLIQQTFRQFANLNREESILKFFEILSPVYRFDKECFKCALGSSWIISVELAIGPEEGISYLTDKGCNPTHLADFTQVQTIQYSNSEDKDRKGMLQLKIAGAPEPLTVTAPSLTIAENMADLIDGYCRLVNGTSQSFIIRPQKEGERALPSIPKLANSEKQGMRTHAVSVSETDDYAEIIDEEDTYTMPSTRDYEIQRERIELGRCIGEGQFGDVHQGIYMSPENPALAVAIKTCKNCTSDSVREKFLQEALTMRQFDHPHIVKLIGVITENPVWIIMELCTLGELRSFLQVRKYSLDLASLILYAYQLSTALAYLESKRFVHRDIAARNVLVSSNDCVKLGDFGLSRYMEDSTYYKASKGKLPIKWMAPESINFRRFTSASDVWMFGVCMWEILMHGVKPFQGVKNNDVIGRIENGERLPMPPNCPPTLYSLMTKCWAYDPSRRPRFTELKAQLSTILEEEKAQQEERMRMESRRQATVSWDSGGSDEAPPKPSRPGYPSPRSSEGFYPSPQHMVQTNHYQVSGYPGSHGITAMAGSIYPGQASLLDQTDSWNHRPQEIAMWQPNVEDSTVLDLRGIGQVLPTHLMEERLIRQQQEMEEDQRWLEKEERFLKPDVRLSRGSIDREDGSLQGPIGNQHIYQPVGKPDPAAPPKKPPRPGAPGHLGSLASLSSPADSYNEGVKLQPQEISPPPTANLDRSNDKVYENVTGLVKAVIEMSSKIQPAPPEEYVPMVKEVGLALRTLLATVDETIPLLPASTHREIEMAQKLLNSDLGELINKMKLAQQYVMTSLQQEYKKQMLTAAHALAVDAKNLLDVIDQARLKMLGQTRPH
# Fibroblast growth factor 2 (Homo sapiens), sequence (P09038 whole entry, looked up): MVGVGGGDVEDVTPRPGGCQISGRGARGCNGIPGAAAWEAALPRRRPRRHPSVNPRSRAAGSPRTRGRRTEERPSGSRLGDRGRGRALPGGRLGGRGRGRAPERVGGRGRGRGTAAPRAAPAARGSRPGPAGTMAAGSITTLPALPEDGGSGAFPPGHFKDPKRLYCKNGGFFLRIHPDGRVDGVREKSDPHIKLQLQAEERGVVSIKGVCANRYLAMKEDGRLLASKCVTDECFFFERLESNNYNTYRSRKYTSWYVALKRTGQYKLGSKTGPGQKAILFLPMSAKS
SMILES,composite z-score [1],composite z-score [2],composite z-score [3],composite z-score [4],composite z-score [5],composite z-score [6],z-score [7],composite z-score (Lefty1),composite z-score [8],z-score [9]
O=C1NC(=O)C2C1C=CC(C(O)c1ccc([N+](=O)[O-])cc1)N2Nc1ccc(Cl)cc1Cl (stereo not given),0.396 and 0.455,1.14 and 1.18,0.649 and 0.342,0.969 and 0.703,0.816 and 0.774,0.202 and -0.279,0.824 and -0.201,-0.427 and -0.899,0.751 and 1.39,-1.81 (inactive) and -2.34 (inactive)
CO[C@H]1COC(=O)CC=C[C@@H](C)COC(=O)[C@H](CCSC)NC(=O)CC=C[C@@H]1C,0.512 and -0.138,-0.375 and -0.74,0.285 and -0.776,-1.19 and -1.63,1.5 and 1.58,1.97 and 1.78,-1.26 and 0.523,1.79 and 1.82,-0.353 and -1.42,-0.142 (inactive) and -0.463 (inactive)
C=CCN(CCCC)C(=O)C1N(c2ccc(CCO)cc2)C(=O)C2C(C(=O)O)C3C=CC21O3 (stereo not given),-1.5 and -1.42,-1.48 and -1.18,-1.03 and 0.339,-1.01 and -2.98,-0.852 and -2.67,-0.893 and -2.56,-0.898 and -0.353,-1.39 and -3.01,0.0666 and -1.56,1.5 (inactive) and -1.51 (inactive)
C=CCN(CCCCC)C(=O)C(c1cccs1)N(C(=O)/C=C\C(=O)O)c1c(Cl)cccc1CO (stereo not given),-2 and 0.586,-0.682 and -0.485,-0.519 and -0.564,-1.31 and -2.3,-1.36 and -2.16,-2.06 and -2.71,-0.634 and 0.534,-1.88 and -1.54,-1.74 and -0.357,-0.0903 (inactive) and -0.46 (inactive)
C=CCN(CCCCC)C(=O)C(c1cccs1)N(CCOCCO)C(=O)/C=C\C(=O)O (stereo not given),-0.635 and -0.348,-1.05 and -0.826,-0.759 and 0.926,-1.57 and -1.63,-2.22 and -1.47,-1.77 and -1.79,1.34 and 0.685,-0.99 and -1.37,-0.539 and 0.579,-4.23 (inactive) and -3.13 (inactive)
C=CCN(C(=O)C1N(CCOCCO)C(=O)C2C(C(=O)O)C3C=CC21O3)C(C)(C)C (stereo not given),-0.673 and -0.976,-1.66 and -0.815,-0.324 and -0.708,-4.25 and -0.473,-2.09 and -1.58,-1.27 and -2.81,-0.147 and -0.774,-1.43 and -1.07,-0.511 and -0.0854,-0.352 (inactive) and 0.274 (inactive)
C=CCN(C(=O)C(c1cccs1)N(C(=O)/C=C\C(=O)O)c1ccc(CCO)cc1)C(C)(C)C (stereo not given),0.381 and 2.21,0.07 and 0.0514,0.721 and -0.265,-0.548 and -3.6,-0.985 and -1.66,-1.22 and -1.05,0.428 and 0.741,-1.76 and -2,0.559 and -0.287,-0.928 (inactive) and -0.538 (inactive)
COC(=O)[C@@]1(Cc2ccc(OC)cc2)[C@H]2c3cc(C(=O)N(C)C)n(Cc4ccc(O)c(OC)c4)c3C[C@H]2CN1C(=O)c1ccccc1,1.8 and 2.3,1.24 and 1.21,0.529 and 0.379,0.0218 and 0.962,0.231 and 0.715,-0.913 and -0.134,1.73 and 1.22,-0.268 and -0.542,1.39 and 0.989,1.75 (inactive) and 1.08 (inactive)
CC(CO)N1C(=O)[C@@H]2C3C(=O)OCCC=C[C@H]3OC23C=CCN(Cc2ccccc2)C(=O)[C@@H]13 (stereo not given in full),-0.814 and -1.05,-0.716 and -0.415,0.275 and -0.855,-1.73 and -0.886,-0.972 and -1.08,-0.995 and -0.746,0.739 and 0.735,-1.17 and -0.88,-1.16 and -0.612,-0.965 (inactive) and -0.875 (inactive)
CCOC(=O)c1ccc(NC(=O)O[C@H]2[C@H](OC(=O)Nc3ccccc3)[C@H](OC(=O)Nc3ccccc3)[C@@H](OC)O[C@@H]2CO)cc1,1.27 and 1.9,1.21 and 1.23,0.495 and 1.09,0.982 and 0.709,1.27 and 1.31,1.19 and 0.806,-0.469 and -0.781,0.551 and 1.15,0.96 and 1.22,0.197 (inactive) and -0.2 (inactive)
CC(C)=CCCC(C)=CCON=C1C[C@@H](O)[C@@H](O)[C@@H]2[C@@H]3C(=O)N([C@@H](C)c4ccccc4)C(=O)[C@@H]3CC[C@H]12,0.798,1.01,0.89,0.558,0.676,0.364,0.824,0.581,0.324,-0.677 (inactive)
C#CCN1C(/C=C/c2ccccc2)C(=O)OC[C@H]1c1ccccc1 (stereo not given in full),0.195 and 0.338,0.455 and 0.0982,0.0124 and 0.142,-0.106 and 0.137,1.28 and 0.768,0.441 and 1.07,-0.411 and -1,0.622 and 0.295,-0.19 and 0.017,-0.415 (inactive) and 0.754 (inactive)
CCCC[C@@H]1CN2[C@H](c3ccc(Br)cc3)[C@@H](C)CC[C@H]2C(=O)O1,-0.408 and 2.44,-0.535 and -0.105,-0.0211 and 0.0131,-0.167 and 0.546,0.0438 and -0.0845,0.186 and 0.0412,0.5 and 0.647,-0.128 and 0.0556,-0.22 and 0.313,-0.052 (inactive) and -1.79 (inactive)
CC(=O)OC[C@H]1O[C@H](C#CC(C)(C)C)C=C[C@@H]1OC(C)=O,0.726,0.996,0.589,0.979,0.418,0.791,0.707,1.22,0.445,-1.22 (inactive)
CCN1C(=O)[C@H]2[C@H]3[C@H](O)[C@H](O)CC(=NOC)[C@@H]3CC[C@H]2C1=O,-0.121,-0.805,-0.384,0.245,0.0723,-0.0102,1.16,0.164,0.299,-0.554 (inactive)
CC(CO)N1C(=O)[C@@H]2C3C(=O)OCCC=C[C@H]3OC23C=CCN(C(C)(C)C)C(=O)[C@@H]13 (stereo not given in full),-2.03 and 0.11,-1.08 and -0.0333,-0.0802 and -0.371,-1.65 and -0.445,-1.1 and -0.0304,-0.325 and -0.263,-0.619 and -0.394,-1.08 and 0.542,-2.85 and 0.0101,-0.685 (inactive) and -0.146 (inactive)
C=CCN(CCCCC)C(=O)C1N(CCOCCO)C(=O)C2C(C(=O)O)C3C=CC21O3 (stereo not given),-0.749 and -1.54,-1.08 and -0.838,-0.527 and -1.09,-1.97 and -0.97,-0.98 and -2.75,-2.29 and -2.04,0.586 and -0.536,-1.41 and -1.91,-1.19 and -2.06,0.171 (inactive) and 0.472 (inactive)
C=CCN(C(=O)C(c1cccs1)N(C(=O)/C=C\C(=O)O)C(C)(C)CO)c1ccc(OC)cc1 (stereo not given),-1.01 and -0.0442,-0.392 and -0.41,-0.675 and 1.18,-0.809 and -1.04,-1.7 and -1.17,-0.855 and -0.862,1.11 and 1.74,-1.22 and -0.566,-0.747 and -0.0298,-2.86 (inactive) and -5.74 (inactive)
CC(CO)N1C(=O)[C@@H]2C3C(=O)OCCC=C[C@H]3OC23C=CCN(c2ccc4ccccc4c2)C(=O)[C@@H]13 (stereo not given in full),0.62 and 1.59,-0.203 and -0.362,-0.192 and 0.525,-0.986 and -1.18,-0.0475 and -0.0413,-1.53 and -0.879,0.638 and 0.972,-0.0302 and -0.337,-0.388 and 0.771,-0.618 (inactive) and -0.657 (inactive)
CCCNC(=O)OC[C@H]1O[C@H](CCON=C(C)CCC(=O)OC[C@H]2O[C@H](C#Cc3ccccc3)C=C[C@@H]2Oc2ccc(C)cc2)C=C[C@@H]1Oc1ccc(OC)cc1,0.0888,-0.216,-0.17,-0.185,-0.437,-0.251,-0.611,0.0233,-0.26,1.41 (inactive)
Cc1cc2c(nc1C)CCCN2CC(O)CN1CCCc2nc(-c3ccc(Br)cc3)ccc21 (stereo not given),1.48 and 2.06,1.15 and 1.16,1.08 and 1.26,0.887 and 0.695,1.27 and 1.29,0.953 and 0.871,-0.118 and 1.8,1.34 and 0.844,1.15 and 1.36,-0.104 (inactive) and -0.176 (inactive)
CC(CO)N1C(=O)[C@@H]2C3C(=O)OCCC=C[C@H]3OC23C=CCN(CCN2CCOCC2)C(=O)[C@@H]13 (stereo not given in full),1.29 and 1.37,-0.795 and -0.0944,0.0101 and 1.02,-0.288 and 0.15,0.319 and -0.0336,-0.454 and -1.45,-0.0837 and -0.32,0.373 and 0.526,-0.0856 and 0.329,-0.272 (inactive) and -0.263 (inactive)
COC(=O)C1=C(C)N(Cc2ccccc2)[C@]23O[C@](C(=O)OC)(C(=O)N2[C@@H]1c1ccccc1)[C@H]1CCCC(=O)[C@H]13,0.677 and 1.34,0.312 and 0.104,-0.035 and 0.215,0.753 and 0.377,0.372 and 0.544,0.349 and 0.456,0.455 and -0.75,0.784 and 0.694,0.528 and -0.124,-0.5 (inactive) and 0.264 (inactive)
C=CCN(CCCC)C(=O)C(c1cccs1)N(C(=O)/C=C\C(=O)O)c1ccc(CCO)cc1 (stereo not given),1.25 and -2.52,-0.505 and -1.38,-0.504 and -1.21,-1.08 and -1.59,-1.43 and -2.34,-1.47 and -2.18,0.65 and 0.624,-1.58 and -2.71,0.266 and -2.25,-2.48 (inactive) and -2.8 (inactive)
C=C[C@H](OC)[C@@H](O)c1ccc(O)c(F)c1,-0.876 and -0.764,-1.22 and -1.21,-0.918 and -0.807,-2.91 and -1.06,-1.25 and -1.48,-0.826 and -1.47,-0.547 and -0.0182,-2.23 and -1.28,-1.47 and 0.129,-0.173 (inactive) and -0.446 (inactive)
C=C(C)C(=O)OC[C@@H]1CN2[C@@H](CC[C@@H](C)[C@@H]2c2ccc(Br)cc2)C(=O)O1,-0.0452,0.818,0.213,0.762,0.55,0.854,1.77,0.966,0.146,-0.721 (inactive)
C=C[C@@H](C)[C@@H](O)c1ccc(OCCO)cc1,-0.641 and -0.244,-0.66 and -0.875,-0.467 and -1.08,-1.87 and -1.43,-1.14 and -0.506,-2.62 and -0.83,-0.0607 and 0.803,-1.33 and -1.19,-0.616 and -0.2,-5.97 (inactive) and -7.19 (inactive)
C=CCN(CCCC)C(=O)C(c1cccs1)N(CCOCCO)C(=O)/C=C\C(=O)O (stereo not given),-0.542 and 1.17,-1.01 and 0.222,-0.552 and 0.468,-2.44 and -1.32,-1.31 and -0.249,-1.01 and -0.379,0.0562 and 0.567,-0.727 and -0.409,-0.667 and -0.193,-0.417 (inactive) and -0.714 (inactive)
